# ALR H2O2 inh: inhibitors of human ALR sulfhydryl oxidase, primary screen, biochemical, H2O2 detection, HRP-luminol luminescence, single point; purified ALR, DTT oxidation; inhibition, % (concentration not given with the values); hit rate 3.8% among 290,000; AID 485317, 2010;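 active = mean replicate inhibition above about 79%, with every replicate also reaching it, limit read from the data; inconclusive = only one of the two criteria met; inactive = mean below limit and not every replicate reaching it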
# Target sequence (P55789 whole entry, looked up): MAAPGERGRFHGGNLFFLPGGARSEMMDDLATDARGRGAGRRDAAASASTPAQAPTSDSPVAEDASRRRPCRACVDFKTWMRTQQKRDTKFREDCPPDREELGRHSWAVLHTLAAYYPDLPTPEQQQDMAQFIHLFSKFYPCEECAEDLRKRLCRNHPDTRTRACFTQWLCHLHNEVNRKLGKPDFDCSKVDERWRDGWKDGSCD
# HIF act: HIF pathway transcriptional activators, primary screen, cell-based, U2OS HRE-luciferase, luminescence; activation, % at 7.5 µM (by protocol); hit rate 0.32% among 300,000; AID 1910, 2009; U2OS HRE-luciferase reporter; normalized: DMSO 0%, desferrioxamine 100%;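 active = mean activation of at least 10% of the iron chelator positive control signal, with at least half of replicates also reaching 10%; inconclusive = mean and replicate majority disagree about reaching 10%; inactive = mean and most replicates under 10%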
# Mot1-301 SUMO: yeast Mot1-301 growth rescue at high temperature, primary screen, SUMOylation pathway inhibitor project, S. cerevisiae, ATP luminescence, 38.5C; S. cerevisiae Mot1-301 growth rescue; percent above DMSO median, 100 means doubled; growth rescue, % at 18.8 µM; hit rate 1% among 320,000;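 active = every valid replicate shows activation above 250% relative to neutral control wells; inactive = the rest, any valid replicate at or below 250%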
# AI-2 QS modul: Vibrio harveyi AI-2 quorum sensing modulators, primary screen, JMH597 strain, luminescence/OD600 ratio; hit rate 0.4% among 300,000; activity change, % at 7.5 µM; Vibrio harveyi JMH597 AI-2 luminescence/OD600 ratio, 9 h; active compounds read low; strain lacks LuxN and CqsS sensors; 0 = neutral-control median; in the data active = activity change below about -75%, passing the limit was not always enough; inconclusive = no clear call, values can overlap the other calls;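 note: luminescence divided by OD600 gain over 9 h not by final OD600 alone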
# Mot1 SUMO dose: growth restoration of Mot1-301 yeast on galactose, dose response, SUMO pathway inhibitor project, whole organism, S. cerevisiae, ATP luminescence, cherry-picked samples; shares compounds with Mot1-301 SUMO; 2,300 tested, under 10 active; S. cerevisiae Mot1-301 galactose growth, 24 h; -100 = growth of slx-deleted rescue strain; AID 493004, 2010; growth activity, percent, % at 42 µM;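 active = Signal drops as the depositor expects, and the fitted half-maximal dose is no more than ten times the top valid tested dose; inconclusive = Poor fit, or a flat curve whose signal drops by 30% to 70%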;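 note: more negative values mean stronger growth rescue toward the control strain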
# Numbers stand for hits; 0 = inactive; ? = inconclusive; - = no result given; + = active, no number. Only some compounds are listed: those with a hit (about 4.8% of all), similar ones and a draw of the others.
SMILES,ALR H2O2 inh,HIF act,Mot1-301 SUMO,AI-2 QS modul,Mot1 SUMO dose
CC(=O)N1CCc2cc(S(=O)(=O)NCCC3=CCCCC3)ccc21,0,0,+,0,0
COc1ccc2c(c1)[C@H]1[C@H](CO2)[C@H](c2ccccc2)[C@]2(C)C(=O)Nc3ccc(C)cc3C(=O)N12,0,-,598.4,-,0
Cc1cc(C)c(C#N)c(Nc2cccc(C)c2C)n1,0,0,0,0,-
COCC(=O)NNC(=O)c1ccccc1OC,0,0,438,0,0
S=c1[nH]nc(COc2ccccc2)n1/N=C/c1ccccc1Br,0,0,0,0,-
O=C(Cc1ccc(Cl)cc1Cl)OCC(=O)c1ccc[nH]1,0,0,581,0,0
CN(CC(=O)Nc1ccc(Cl)c(C(F)(F)F)c1)C(=O)c1ccc(N2CCOCC2)c([N+](=O)[O-])c1,0,0,0,0,-
CCn1cc(C(=O)N(C)c2ccc(OC)cc2OC)c2cc(OC)c(OC)cc2c1=O,0,0,415,0,0
O=C(O)CCSc1ccc([N+](=O)[O-])cc1[N+](=O)[O-],0,0,362.8,0,0
O=C(c1cnn2c(C(F)(F)F)cc(-c3ccco3)nc12)N1CCCc2ccccc21,-,0,908.2,0,0
COc1cccc(CNC(=O)c2cc(COc3c(F)cccc3F)on2)c1,-,0,0,0,-
Cn1c(=O)c2c(ncn2CC(=O)N2CCCCCC2)n(C)c1=O,-,0,+,0,0
Cc1cccc(NC(=O)C(=O)N/N=C/c2ccncc2)c1,0,0,0,0,-
COc1ccccc1N1CCN(C2CC(=O)N(c3ccc(Cl)cc3)C2=O)CC1 (configuration not stated),-,0,0,0,-
COc1ccc(CNCc2ccc3ccccc3c2)c(OC)c1,0,0,0,0,-
CN(C(=S)NC1=CCS(=O)(=O)C1)C1CCCCC1,0,0,581,0,0
O=C(CC(c1ccccc1)c1ccccc1)NCCOCc1ccccc1,-,0,403.2,0,0
COc1ccc2c(c1)OC[C@H]1[C@H]2N2C(=O)c3cc(C)ccc3NC(=O)[C@@]2(C)[C@H]1c1ccccc1,0,-,+,-,0
COc1ccc(/C=N\NC(=O)c2cc(OCC(F)(F)F)ccc2OCC(F)(F)F)cc1,0,0,797,0,0
CCOc1ccc2nc(CN3CCN(Cc4ccccc4OCC)C(CCO)C3)ccc2c1 (configuration not stated),0,0,511,0,0
CC(C)(C)C(=O)Nc1ccc(C(=O)NCc2cccnc2)cc1,0,0,430,0,0
CC1(NC(=O)CSc2nnc(-c3c[nH]c4ccccc34)n2C2CC2)CCS(=O)(=O)C1 (configuration not stated),0,-,0,-,-
CC1CN(CCCOc2ccc([N+](=O)[O-])cc2)CC(C)O1 (configuration not stated),0,0,463,0,0
COC(=O)Oc1ccc(/C=N/NC(=O)CN(c2ccccc2Cl)S(C)(=O)=O)cc1OC,0,0,0,0,-
CCN(CC)c1nc(Nc2ccc(Cl)cc2)nc(OCC#N)n1,0,0,735,0,0
SMILES,ALR H2O2 inh,HIF act,Mot1-301 SUMO,AI-2 QS modul,Mot1 SUMO dose
O=C(OCC(=O)c1ccc[nH]1)c1ccc(F)c(S(=O)(=O)N2CCOCC2)c1,0,-,0,-,-
CC(C)=CCC12Oc3cc(O)ccc3C1(O)Oc1cc(O)c([C@H]3C=C(C)CC(c4ccc(O)cc4O)[C@H]3C(=O)c3ccc(O)cc3O)c(O)c1C2=O (some centres not stated),0,0,0,0,-
O=C(CN1CCN(S(=O)(=O)c2cc(Cl)ccc2Cl)CC1)Nc1ccc2c(c1)OCCO2,-,-,0,0,-
CC(C)(C)OC(=O)NN1CC(=O)N2[C@@H](Cc3c([nH]c4ccccc34)C2(C)C)C1=O,0,0,0,0,-
O=C1c2cccnc2C(=O)N1Cc1ccc(S(=O)(=O)N2CCOc3ccccc32)cc1,0,0,0,0,-
O=c1/c(=C/c2ccco2)sc2nc(-c3ccccc3Br)nn12,0,-,381,-,0
NC(=O)CC(NC(=S)NCc1ccccc1)C(=O)O (configuration not stated),0,0,583,0,0
CCCCOC(=O)/C(=C/c1cn(C)c2ccccc12)NC(=O)c1ccc(OC)cc1,0,0,0,0,-
Cc1ccc(-n2nc3c(=O)n(C(C)C(=O)NCc4ccc(Cl)cc4)nc(C)c3c2C)cc1 (configuration not stated),0,0,0,0,-
CCCOc1ccccc1C1NC(=O)NC(C)=C1C(=O)OCCOCC (configuration not stated),0,0,564.9,0,0
Cc1nnc(SCC(=O)NCc2ccccc2Cl)[nH]c1=O,0,0,+,0,0
O=C(CCN1C(=O)S/C(=C/c2ccccc2)C1=O)Nc1ccc(O)c(C(=O)O)c1,0,0,435,0,0
O=C(CN1CCN(c2ccccc2F)CC1)Nc1nnc(C(F)(F)F)s1,0,0,+,0,0
COc1cc(CN2CCN(c3ncccn3)CC2)cc(OC)c1,0,0,534,0,0
Cc1ccc(N2CC(C(=O)NCCC3=CCCCC3)CC2=O)cc1 (configuration not stated),0,0,0,0,-
COc1ccc(S(=O)(=O)N(C)C[C@H]2Oc3c(NC(=O)Nc4c(C)noc4C)cccc3C(=O)N([C@@H](C)CO)C[C@H]2C)cc1,-,-,0,-,-
CCCCc1ccc(S(=O)(=O)NNC(=S)NCc2ccco2)cc1,0,0,545,0,0
O=C1CCC(C(=O)Nc2ccccc2N2CCOCC2)=NN1,0,0,0,0,-
COc1ccccc1NC(=O)C(C)OC(=O)CCCOc1ccccc1 (configuration not stated),0,0,0,0,-
Cc1cccc(C(=O)Nc2ccc(C(=O)c3ccccc3)cc2)c1,0,0,0,0,-
COC(=O)c1ccc(/C=N/NC(=O)C(=O)NCC2CCCO2)cc1 (configuration not stated),0,0,731,0,0
CCCOc1ccc(N2C(=O)CC(N3CCC(C(=O)OCC)CC3)C2=O)cc1 (configuration not stated),0,0,772,0,0
COc1ccc(NC(=O)c2cc(S(=O)(=O)Nc3ccc(OC)cc3)cs2)cc1,0,0,527,0,0
CCOc1ccc(Cl)cc1CNc1nnnn1CC,0,0,464,0,0
CC(=O)c1ccc(N2CCN(CC(=O)Nc3cc(C)on3)CC2)cc1,0,0,483,0,0
CCc1occc(=O)c1Oc1cc(NN2CCCCC2)c([N+](=O)[O-])cc1[N+](=O)[O-],0,0,0,0,-
Cc1ccc(-n2c(C)cc(/C=N/NC(=O)c3ccncc3)c2C)cc1C,-,0,753,0,0
C=CCN1CCN(C(=O)c2cc3c(s2)CCC(CC)C3)CC1 (configuration not stated),0,0,0,0,-

# Source: PubChem BioAssay
